Results as given in PubChem BioAssay AID2284169 (EPA ToxCast).
The source made the active and inactive calls. Rule for the calls: active = hit-call score of the fitted dose curve at least 0.9, where 1 is the maximum; inactive = score below 0.9.

Each compound was assayed against human Opioid Receptor NOP (ORL1) Agonism, OPRL1 (gene 4987) (UniProt P41146) (assay: ERF_FR_GPCR_hOPRL1: Eurofins (ERF) G Protein-Coupled Receptor (GPCR) Radioligand Binding LeadHunter Assay for human Opioid Receptor NOP (ORL1) Agonism).
Procedure: ERF_FR_GPCR_hOPRL1 is a biochemical, single-readout assay that uses extracted gene-proteins in a cell-free assay. Measurements were taken 1 hour after chemical dosing in a 96-well plate. See NOP (ORL1) Human Opioid GPCR Binding (Agonist Radioligand) Assay, Cerep.ERF_FR_GPCR_hOPRL1 is an assay component calculated from the ERF_FR_GPCR_hOPRL1 assay. It is designed to measure radioligand binding using a type of binding reporter as detected by scintillation counting with radiometry technology.Data from the assay component ERF_FR_GPCR_hOPRL1 was analyzed at the assay endpoint, ERF_FR_GPCR_hOPRL1, in the positive analysis fitting direction relative to DMSO as the negative control and baseline of activity. Using a type of binding reporter, gain-of-signal activity can be used to understand changes in binding as they relate to gene OPRL1. To generalize the intended target to other relatable targets, this assay endpoint is annotated to the gpcr intended target family, where the subfamily is opioid.
Human cells are incubated for 60 minutes at room temprature with [3H]nociceptin ligand (0.1 nM) and Nociceptin as control inhibitor. Test Sample Requirements: Minimum for 1) Screen: 60 ul of 10 mM stock -OR- 1 mg (pre-weighed) for 10 uM final testing. 2) Dose Response: 90 ul of 10 mM stock -OR- 1 mg (pre-weighed) for a top concentration at 10 uM.

human Opioid Receptor NOP (ORL1) Agonism, OPRL1 (gene 4987), sequence (P41146 whole entry, looked up): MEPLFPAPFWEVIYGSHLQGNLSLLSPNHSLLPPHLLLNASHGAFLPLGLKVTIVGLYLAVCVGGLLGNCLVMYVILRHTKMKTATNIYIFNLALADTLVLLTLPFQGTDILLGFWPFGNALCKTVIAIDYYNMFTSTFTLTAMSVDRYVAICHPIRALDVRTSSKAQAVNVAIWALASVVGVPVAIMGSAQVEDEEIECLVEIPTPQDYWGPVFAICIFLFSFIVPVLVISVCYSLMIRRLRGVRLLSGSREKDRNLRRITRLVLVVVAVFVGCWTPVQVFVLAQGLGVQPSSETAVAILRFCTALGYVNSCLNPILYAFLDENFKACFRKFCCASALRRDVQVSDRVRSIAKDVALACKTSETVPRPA

Compound | AC50 | outcome
O=C(/C=C/c1ccc(O)cc1)CC(=O)/C=C/c1ccc(O)cc1 | 3.86 µM (active) | –
COc1cc(CCC(=O)CC(=O)CCc2ccc(O)c(OC)c2)ccc1O | – | inactive
CCCCC[C@H](O)CC(=O)CCc1ccc(O)c(OC)c1 | – | inactive
COc1cc(/C=C/C(=O)CC(=O)/C=C/c2ccc(O)c(OC)c2)ccc1O | 5 µM (active) | –
